# From the supplement of paper PMC13380429
# Test system: Vero E6 infected with SARS-CoV-2
# Experiment: inhibition of SARS-CoV-2 cytopathic effect; higher = more antiviral protection, active = above 15
# Details: 1 nM; 48 h
row,Structure (SMILES),inhibition of SARS-CoV-2 cytopathic effect
1,Clc1cc(Cl)c(OCC#CI)cc1Cl [haloprogin],-0.57% (inactive)
2,N#C[C@H](O[C@@H]1O[C@H](CO[C@@H]2O[C@H](CO)[C@@H](O)[C@H](O)[C@H]2O)[C@@H](O)[C@H](O)[C@H]1O)c1ccccc1 [amygdalin],0.51% (inactive)
3,CC(=O)SC[C@@H](C)C(=O)N1CCC[C@H]1C(=O)N[C@@H](Cc1ccccc1)C(=O)O [alacepril],-1.69% (inactive)
4,Cc1ccc(-n2nc(C(C)(C)C)cc2NC(=O)NCc2cc(F)ccc2Oc2ccc3c(cnn3CCO)c2)cc1 [pexmetinib],-0.97% (inactive)
5,CC(C)NCC(O)COc1cccc2[nH]c3ccccc3c12 (stereo not given) [carazolol],1.76% (inactive)
6,CCOC(=O)Nc1cc(-c2ccc(C)c(NS(C)(=O)=O)c2)nn2c(C)nnc12 [bromosporine],-4.03% (inactive)
7,FC(F)(F)c1cc(CO[C@H]2CCCN[C@H]2c2ccccc2)cc(C(F)(F)F)c1,0.32% (inactive)
8,Cc1cc(Cl)ccc1OCCCC(=O)NO [droxinostat],4.45% (inactive)
9,CC1(C)[C@H](C(=O)O)N2C(=O)C[C@H]2S1(=O)=O [sulbactam],2.32% (inactive)
10,CCc1nn(CCO)c(CC)c1Oc1cc(C#N)cc(C#N)c1 [lersivirine],2.25% (inactive)
11,Cc1cc(=O)n(-c2ccccc2)[nH]1 [N-demethylantipyrine],6.19% (inactive)
12,C/C(=N\Nc1nnc2c(n1)[nH]c1c(C)cccc12)c1ccccn1,0.125% (inactive)
13,Cc1ccc(Cl)cc1N(CC(=O)Nc1c(F)cccc1F)S(C)(=O)=O,2.5% (inactive)
14,O=C(O)C1(C(=O)O)CCC1.[NH2-].[NH2-].[Pt+2] [carboplatin],2.35% (inactive)
15,O=C(O)c1cc(N2N=C(C(F)(F)F)/C(=C/c3ccc(-c4ccccc4)o3)C2=O)ccc1Cl,0.12% (inactive)
16,CCCCC(CC)CNC(=N)NC(=N)NCCCCCCNC(=N)NC(=N)NCC(CC)CCCC (stereo not given) [alexidine],-2.11% (inactive)
17,C[C@H](Cc1ccc(O)c(O)c1)[C@@H](C)Cc1ccc(O)c(O)c1 [masoprocol],-3.87% (inactive)
18,O=C1C=Cc2cc(Br)ccc2C1=O [bonaphthone],-0.83% (inactive)

row,Structure (SMILES),inhibition of SARS-CoV-2 cytopathic effect
1,COc1ccc(C2CNC(=O)NC2)cc1O[C@H]1C[C@@H]2CC[C@H]1C2 [atizoram],-0.64% (inactive)
2,Cc1ccc2cc(-c3c(C)ccc(C(=O)c4c(-c5ccccc5)n(C)n(-c5ccccc5)c4=O)c3N)ccc2n1,-0.74% (inactive)
3,O=C(Cc1ccc(Cl)c(Cl)c1)N1CCCC[C@@H]1CN1CCCC1,-0.96% (inactive)
4,COc1ccc2cc3[n+](cc2c1OC)CCc1cc2c(cc1-3)OCO2 [berberine],-11.8% (inactive)
5,Oc1nc(-c2ccc(C(F)(F)F)cc2)nc2c1CSCC2,4.88% (inactive)
6,NCC1(CC(=O)O)CCCCC1 [gabapentin],-2.49% (inactive)
7,CCn1c(-c2nonc2N)nc2cncc(C(=O)N3CC[C@H](N)C3)c21,0.81% (inactive)
8,O=C1[O][SbH]23[O]C(=O)C([O]2)C2[O][SbH]4([O]C(=O)C([O]4)C1[O]3)[O]C2=O [antimonyl],0.49% (inactive)
9,COc1ccc(-c2nc(-c3ccc(-c4cccc(Cl)c4)o3)[nH]c2-c2ccc(OC)cc2)cc1 [neurodazine],0.83% (inactive)
10,O=C(O)C(Cc1ccccc1[N+](=O)[O-])=NNc1nc(-c2ccc(Cl)c(Cl)c2)cs1,4.49% (inactive)
11,C[N+]12CCCCC1CCC(=C(c1cccs1)c1cccs1)C2 (stereo not given) [tiquizium],-3.91% (inactive)
12,O=C(O)CCCCC(CCSCc1ccccc1)SCc1ccccc1 (stereo not given),1.25% (inactive)
13,COC(=O)[C@H](c1ccccc1Cl)N1CCc2sccc2C1 [clopidogrel],0.4% (inactive)
14,CCCCC1=NC2(CCCC2)C(=O)N1Cc1ccc(-c2ccccc2-c2nnn[nH]2)cc1 [irbesartan],-1.49% (inactive)
15,CCCCCCCCCCCCCCSCC(=O)O [tetradecylthioacetic-acid],0.56% (inactive)
16,COc1c(N2C[C@@H]3CCCN[C@@H]3C2)c(F)cc2c(=O)c(C(=O)O)cn(C3CC3)c12 [moxifloxacin],1.16% (inactive)
17,CC(C)(F)C[C@H](N[C@@H](c1ccc(-c2ccc(S(C)(=O)=O)cc2)cc1)C(F)(F)F)C(=O)NC1(C#N)CC1 [odanacatib],-3.88% (inactive)
